Source: PubChem
697 NFkB inh = inhibitors of PMA/ionomycin-induced NF-kB reporter, 697 cells, primary screen, B-cell NF-kB inhibitor project, cell-based, luminescence, uHTS. 697 B-cell NF-kB luciferase reporter, 16 h. AID 435022, 2010. inhibition, % at 4 µM. actives 0.33% (n = 330,000); in the data active means inhibition above about 35%
Jurkat NFkB inh = inhibitors of induced NF-kB luciferase reporter, primary screen, TCR NF-kB activation inhibitor project, cell-based, luminescence, uHTS; Jurkat, PMA/ionomycin-induced NF-kB luciferase reporter; inhibition, % at 4 µM; actives 0.53% (n = 330,000); in the data active means inhibition above about 50%
HIF act = HIF pathway transcriptional activators, primary screen, cell-based, U2OS HRE-luciferase, luminescence; activation, % at 7.5 µM (by protocol); U2OS HRE-luciferase reporter; normalized: DMSO 0%, desferrioxamine 100%; actives 0.32% (n = 300,000); AID 1910, 2009;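 active means mean activation of at least 10% of the iron chelator positive control signal, with at least half of replicates also reaching 10%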
F508del corr = F508del CFTR correction, initial screen, CFBE line, single point; CFBE cells, YFP halide quenching; stimulated with forskolin plus potentiator P3; % fluorescence drop versus neutral controls; activity (quench increase), % at 7.58 µM; AID 720511, 2013; actives 0.36% (n = 350,000);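 active means mean added fluorescence quench of at least 8% versus neutral control, with both replicates also reaching 8%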;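 further: cells transiently co-express mutant CFTR-F508del with the halide-sensitive YFP; corrector assay measuring rescue of mutant channel to the surface after 24 h compound exposure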
A number is an active result; – = inactive; · = no result shown. Only some compounds are listed: those with a hit (about 0.93% of all), similar ones and a draw of the others.

SMILES	697 NFkB inh	Jurkat NFkB inh	HIF act	F508del corr
COc1ccc2c3c([nH]c2c1)[C@@H](CO)N(C(=O)c1ccc(F)cc1)CC31CN(C(=O)CC2CC2)C1	·	·	·	–
O=C(NCC[C@H]1CC[C@H](NC(=O)C2CCC2)[C@H](CO)O1)c1cnccn1	·	·	·	–
O=C(C[C@H]1CC[C@@H](NC(=O)Nc2ccccc2)[C@H](CO)O1)NCc1cccc(F)c1	·	·	·	–
COc1ccc(S(=O)(=O)Nc2cc3c(cc2C(C)=O)OCO3)cc1	–	–	–	12
C[C@@H]1CN([C@H](C)CO)S(=O)(=O)c2ccc(C#Cc3cccc(F)c3)cc2O[C@@H]1CN(C)C(=O)NC1CCCCC1	·	·	·	10
CC(=O)NS(=O)(=O)c1ccc(NC(=O)c2ccccn2)cc1	–	–	–	–
Cc1ccc(C)c(-c2cc(C(=O)Nc3cccc(C(=O)O)c3)c3ccccc3n2)c1	–	–	39	–
OC[C@@H]1[C@@H](c2ccc(C#CC3(O)CCCC3)cc2)[C@H]2CN(Cc3ccccc3F)CCCCN12	·	·	·	8.4
Cc1ccc2nc(N/C(=N/S(=O)(=O)c3ccc(F)cc3)c3ccccc3)sc2c1	–	–	–	–
CCN1CN(CCc2ccccc2)CNC1=S	–	–	270	·
O=C1/C(=C\c2cc(Cl)c(O)c(Cl)c2)SC(=S)N1Cc1ccccc1	·	·	–	28
Cn1cc(C(=O)OCC2CCN(CCNS(C)(=O)=O)CC2)c2ccccc21	–	–	–	16
Cc1cc(Cl)n2c(nc3cc(F)c(F)cc32)c1C#N	·	·	9.5	–
CCOC(=O)c1c(NC(=O)C(=O)N/N=C/c2ccccc2OC)sc2c1CCCCC2	–	–	–	·
COc1ccc(NC(=O)c2cc(C3CC3)on2)c(OC)c1	–	–	–	8.2
Cn1cnc(S(=O)(=O)N2CCCCN3[C@H](CO)[C@@H](c4ccc(-c5cccc(F)c5)cc4)[C@@H]3C2)c1	·	·	·	–
Cc1ccc(-c2ccc([C@H]3[C@@H](CO)N4CCCCN(C(=O)Nc5cccc(F)c5)C[C@H]34)cc2)cc1	·	·	·	8.0
Cc1cc(NC(=O)CN2C(=O)NC3(CCCCCC3)C2=O)ccc1Br	–	–	·	31.8
O=C(NCC1CCCCC1)[C@@H]1[C@@H](CO)[C@@H]2Cn3c(ccc(-c4ccccc4F)c3=O)[C@H]1N2	·	·	·	–
O=c1c2ccccc2oc2cc(C#CC3(O)CCCCC3)ccc12	–	–	–	–
COc1ccc(-c2nc(C#N)c(N3CCN(C(=O)c4ccco4)CC3)o2)cc1OC	–	–	11	–
C[C@H]1CN([C@@H](C)CO)S(=O)(=O)c2ccc(C#Cc3cccc(F)c3)cc2O[C@H]1CN(C)C(=O)NC1CCCCC1	·	·	·	12
CC1=CC(=O)c2ccccc2C1=O	–	–	–	–
CCCNC(=O)[C@@]1(Sc2ccc(C)cc2)CC(=O)N(C2CCCCC2)[C@@H]1c1ccc(CO)cc1I	·	·	·	–
CC(C)c1ccc(CN2CCN(S(=O)(=O)c3ccc(Cl)s3)CC2)cc1	–	–	·	29.9
SMILES	697 NFkB inh	Jurkat NFkB inh	HIF act	F508del corr
Cc1onc(-c2ccccc2Cl)c1C(=O)N1CCN(c2ccccc2)CC1	–	–	–	·
CCOC(=O)C1CCCN(C(=O)c2ccc3oc(CCc4ccccc4)nc3c2)C1 (stereo not drawn)	–	–	63	–
C[C@@H]1CN([C@@H](C)CO)C(=O)c2cc(C#Cc3ccccc3F)cnc2O[C@H]1CN(C)C(=O)c1ccc2c(c1)OCO2	·	·	·	–
COc1cccc(NC(=O)c2ccccc2)c1	–	–	·	–
Cc1ccc2nc(-c3ccncc3)c(NC3CCCC3)n2c1	–	–	–	–
CC(C)C(=O)Nc1ccc(N2CCN(c3ccc(F)cc3)CC2)cc1	–	–	–	–
COc1ccc(N/C(N)=N/c2nc(C)cc(C)n2)cc1	·	·	·	–
O=S(=O)(c1cnc(Cl)c(Cl)c1)N1CCc2ccccc21	–	–	–	–
O=[N+]([O-])c1ccc(/C=C/C2=NN(c3ccccc3)C(c3ccco3)C2)o1 (stereo not drawn)	·	·	–	16
CC(=O)Nc1ccc(C23CC4CC(CC(C4)C2)C3)cc1	–	–	–	–
Cc1nc2ccccc2n2c(-c3ccccc3)c3c(=O)n(C)c(=O)n(C)c3c12	–	–	212	·
C[C@H](CO)N1C[C@H](C)[C@H](CN(C)C(=O)C2CCC2)Oc2cc(-c3cncnc3)ccc2S1(=O)=O	·	·	·	–
COC(=O)C1CC23C=CCN4CCC5(c6ccccc6NC15C2C)C43 (stereo not drawn)	–	–	–	10
CN1CCN(C(=O)C[C@H]2C[C@H]3c4cc(NC(=O)Nc5ccc(F)cc5)ccc4O[C@H]3[C@H](CO)O2)CC1	·	·	·	–
CC(=O)c1[nH]c(C)c(C(=O)N2CCCC(Nc3ccc(C(C)C)cc3)C2)c1C (stereo not drawn)	–	–	–	–
CCCC(=O)N1CCC2(CC1)CN(C(=O)c1ccc(F)cc1)[C@H](CO)c1[nH]c3cc(OC)ccc3c12	·	·	·	–
Nn1cnnc1SCC(=O)Nc1ccc(C2CCCCC2)cc1	–	–	–	·
CC1CCN(Cc2c(C(=O)N/N=C/c3ccccc3O)nnn2-c2nonc2N)CC1	–	–	31	–
C[C@@H]1CCCCO[C@@H](CN(C)C(=O)Nc2ccc3c(c2)OCO3)[C@@H](C)CN([C@@H](C)CO)C(=O)c2cc(NC(=O)NC3CCCCC3)ccc2O1	·	·	·	–
Cc1ccc2nc(-c3ccncc3)c(NC3CCCCC3)n2c1	–	–	452	–
O=C(CN(Cc1ccccc1)S(=O)(=O)c1ccc(F)cc1)NCc1cccnc1	–	–	–	9.0
Cc1ccc(S(=O)(=O)Nc2ccc3c(c2)C(=O)N([C@H](C)CO)C[C@H](C)[C@@H](CN(C)S(=O)(=O)c2ccc(C)cc2)OCCCC[C@H](C)O3)cc1	·	·	·	–
CN(C)C(=O)C[C@H]1C=C[C@H](NC(=O)NC2CCCCC2)[C@H](CO)O1	·	·	·	–
O=C(COC(=O)C1CCC1)Nc1cc(S(=O)(=O)N2CCOCC2)ccc1Cl	·	·	·	13
Cc1ccc(-c2ccc3c(c2)O[C@H](CN(C)Cc2ccccn2)[C@@H](C)CN([C@@H](C)CO)S3(=O)=O)cc1	·	·	·	12
SMILES	697 NFkB inh	Jurkat NFkB inh	HIF act	F508del corr
C[C@H]1CCCCO[C@H](CN(C)Cc2ccncc2)[C@@H](C)CN([C@@H](C)CO)C(=O)c2cc(NC(=O)c3ccccc3)ccc2O1	·	·	·	–
O=C(N/N=C(\Cc1ncc[nH]1)c1ccccc1)c1ccccc1	–	–	25	–
CCS(=O)(=O)N1CC2(C1)[C@H](c1ccccc1)[C@H](CO)N2CCC(F)(F)F	·	·	·	–
O=C(NCCc1csc(-c2cccc(F)c2)n1)c1ccco1	–	–	16	–
COC(=O)Cn1c(=NC(=O)c2cc(-c3cccs3)nc3ccccc23)sc2cc(S(N)(=O)=O)ccc21	–	–	–	9.5
COc1ccccc1N1CC(C(=O)Nc2ccc(S(=O)(=O)N3CCCC3)cc2)CC1=O (stereo not drawn)	–	–	·	9.6
CC(C)Nc1ccc(Nc2ccnc3cc4ccccc4cc23)cc1	–	–	–	27
CC(=O)Nc1cccc(C(=O)/C=C/c2ccc(F)cc2)c1	–	–	–	–
O=C(Nc1ccc2c(c1)OCCO2)c1cc2sccc2n1Cc1ccccc1	–	–	–	·
